The source of these data is ChEMBL document CHEMBL2218924, “A broad activity screen in support of a chemogenomic map for kinase signalling research and drug discovery” (Biochem J, 2013).

Assay [1] deals with Protein kinase C eta type (Homo sapiens) (UniProt P24723). The following applies: at 1 µM.
Assay [2] has the same target. The following applies: at 10 µM.
Assay [3] deals with Protein kinase C theta type (Homo sapiens) (UniProt Q04759). The following applies: at 1 µM.
Assay [4] shares this target. The following applies: at 10 µM.
The target of assay [5] is T1, Protein kinase C iota type (Homo sapiens) (UniProt P41743).
T1 sequence (whole entry): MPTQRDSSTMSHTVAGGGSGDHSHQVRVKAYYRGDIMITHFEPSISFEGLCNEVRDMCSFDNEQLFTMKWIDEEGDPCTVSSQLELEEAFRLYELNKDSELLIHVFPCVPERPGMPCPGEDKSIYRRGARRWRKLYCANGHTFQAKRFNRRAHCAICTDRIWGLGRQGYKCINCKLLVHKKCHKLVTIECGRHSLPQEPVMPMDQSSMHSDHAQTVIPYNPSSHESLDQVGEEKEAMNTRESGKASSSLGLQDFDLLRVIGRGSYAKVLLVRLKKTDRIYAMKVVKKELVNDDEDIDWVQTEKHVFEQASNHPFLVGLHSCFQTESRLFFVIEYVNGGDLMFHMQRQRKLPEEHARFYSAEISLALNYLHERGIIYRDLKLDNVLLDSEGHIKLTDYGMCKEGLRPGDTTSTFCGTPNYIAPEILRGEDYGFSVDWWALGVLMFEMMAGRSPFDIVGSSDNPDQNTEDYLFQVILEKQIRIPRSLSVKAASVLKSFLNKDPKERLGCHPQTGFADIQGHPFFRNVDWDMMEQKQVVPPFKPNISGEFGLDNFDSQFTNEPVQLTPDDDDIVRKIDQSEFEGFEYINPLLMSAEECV
The following applies: at 1 µM.

For assay [6], the target named is T1, Protein kinase C iota type (Homo sapiens). The following applies: at 10 µM.
Assay [7] deals with T2, Serine/threonine-protein kinase D1 (Homo sapiens) (UniProt Q15139).
T2 sequence (whole entry): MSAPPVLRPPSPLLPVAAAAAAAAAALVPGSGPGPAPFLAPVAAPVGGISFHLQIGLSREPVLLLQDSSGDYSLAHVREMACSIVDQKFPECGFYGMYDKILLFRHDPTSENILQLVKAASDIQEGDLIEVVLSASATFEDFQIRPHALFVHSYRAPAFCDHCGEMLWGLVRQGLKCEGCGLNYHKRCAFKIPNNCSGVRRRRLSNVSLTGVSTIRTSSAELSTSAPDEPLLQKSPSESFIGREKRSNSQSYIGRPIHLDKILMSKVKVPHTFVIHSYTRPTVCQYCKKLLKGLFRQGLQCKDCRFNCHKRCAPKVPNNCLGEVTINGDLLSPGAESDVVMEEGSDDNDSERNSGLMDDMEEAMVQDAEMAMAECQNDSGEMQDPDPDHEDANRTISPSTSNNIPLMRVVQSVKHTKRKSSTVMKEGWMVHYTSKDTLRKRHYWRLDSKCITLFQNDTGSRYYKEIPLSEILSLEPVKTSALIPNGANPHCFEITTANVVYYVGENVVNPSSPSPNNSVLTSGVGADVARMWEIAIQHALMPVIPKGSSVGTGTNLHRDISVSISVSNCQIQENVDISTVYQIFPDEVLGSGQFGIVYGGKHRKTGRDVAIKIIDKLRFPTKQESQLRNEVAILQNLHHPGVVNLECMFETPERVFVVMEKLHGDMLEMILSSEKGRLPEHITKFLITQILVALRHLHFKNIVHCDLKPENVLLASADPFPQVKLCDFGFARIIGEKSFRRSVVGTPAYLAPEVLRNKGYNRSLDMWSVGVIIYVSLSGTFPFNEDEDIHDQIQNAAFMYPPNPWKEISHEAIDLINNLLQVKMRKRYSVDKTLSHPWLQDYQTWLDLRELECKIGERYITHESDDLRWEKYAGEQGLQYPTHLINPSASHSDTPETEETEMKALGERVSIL
The following applies: at 1 µM.

The target in assay [8] is T2, Serine/threonine-protein kinase D1 (Homo sapiens). The following applies: at 10 µM.
Assay [9] concerns the target T3, Serine/threonine-protein kinase D2 (Homo sapiens) (UniProt Q9BZL6).
T3 sequence (whole entry): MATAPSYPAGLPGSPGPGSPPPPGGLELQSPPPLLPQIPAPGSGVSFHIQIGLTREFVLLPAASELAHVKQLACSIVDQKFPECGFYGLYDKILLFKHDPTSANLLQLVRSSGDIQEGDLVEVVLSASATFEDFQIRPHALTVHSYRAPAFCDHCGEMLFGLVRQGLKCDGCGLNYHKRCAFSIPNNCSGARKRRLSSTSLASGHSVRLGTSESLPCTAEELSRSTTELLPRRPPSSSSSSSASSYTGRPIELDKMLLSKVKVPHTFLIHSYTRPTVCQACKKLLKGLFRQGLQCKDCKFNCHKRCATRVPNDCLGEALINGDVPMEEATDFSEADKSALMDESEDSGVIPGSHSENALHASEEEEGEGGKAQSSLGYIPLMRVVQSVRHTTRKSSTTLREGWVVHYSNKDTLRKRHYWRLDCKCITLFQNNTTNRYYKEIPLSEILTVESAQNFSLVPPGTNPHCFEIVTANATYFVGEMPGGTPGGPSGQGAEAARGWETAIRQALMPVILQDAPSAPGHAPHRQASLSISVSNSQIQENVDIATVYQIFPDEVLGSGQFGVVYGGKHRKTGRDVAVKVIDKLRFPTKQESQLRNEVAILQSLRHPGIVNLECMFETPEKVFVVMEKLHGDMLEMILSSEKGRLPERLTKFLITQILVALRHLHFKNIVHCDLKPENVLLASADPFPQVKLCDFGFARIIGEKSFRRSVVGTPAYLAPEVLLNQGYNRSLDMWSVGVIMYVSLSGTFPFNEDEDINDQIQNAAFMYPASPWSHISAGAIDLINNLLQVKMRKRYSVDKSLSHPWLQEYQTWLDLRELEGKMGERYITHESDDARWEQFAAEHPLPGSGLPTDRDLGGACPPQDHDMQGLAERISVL
The following applies: at 1 µM.

For assay [10], the target named is T3, Serine/threonine-protein kinase D2 (Homo sapiens). The following applies: at 10 µM.

The structures appear in SMILES notation.

Protein kinase C theta type (Homo sapiens), sequence (Q04759 whole entry, looked up): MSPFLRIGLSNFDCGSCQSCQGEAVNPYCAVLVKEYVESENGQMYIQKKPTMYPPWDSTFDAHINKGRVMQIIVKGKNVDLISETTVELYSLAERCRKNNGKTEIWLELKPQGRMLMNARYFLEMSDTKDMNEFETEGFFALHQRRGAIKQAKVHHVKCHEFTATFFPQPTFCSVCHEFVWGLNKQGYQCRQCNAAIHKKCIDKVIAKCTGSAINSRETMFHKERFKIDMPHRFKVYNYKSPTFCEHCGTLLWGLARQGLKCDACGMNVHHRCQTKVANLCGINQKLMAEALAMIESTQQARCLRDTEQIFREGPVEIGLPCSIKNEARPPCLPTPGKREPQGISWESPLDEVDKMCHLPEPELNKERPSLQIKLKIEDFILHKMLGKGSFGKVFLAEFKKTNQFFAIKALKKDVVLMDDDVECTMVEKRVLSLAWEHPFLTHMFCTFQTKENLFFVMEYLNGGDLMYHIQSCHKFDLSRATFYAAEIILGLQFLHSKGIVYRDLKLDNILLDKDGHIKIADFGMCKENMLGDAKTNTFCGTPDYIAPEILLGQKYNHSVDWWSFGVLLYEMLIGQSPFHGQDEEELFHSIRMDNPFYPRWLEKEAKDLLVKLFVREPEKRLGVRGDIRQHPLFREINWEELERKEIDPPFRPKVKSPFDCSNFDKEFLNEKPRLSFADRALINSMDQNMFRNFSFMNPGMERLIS
Protein kinase C eta type (Homo sapiens), sequence (P24723 whole entry): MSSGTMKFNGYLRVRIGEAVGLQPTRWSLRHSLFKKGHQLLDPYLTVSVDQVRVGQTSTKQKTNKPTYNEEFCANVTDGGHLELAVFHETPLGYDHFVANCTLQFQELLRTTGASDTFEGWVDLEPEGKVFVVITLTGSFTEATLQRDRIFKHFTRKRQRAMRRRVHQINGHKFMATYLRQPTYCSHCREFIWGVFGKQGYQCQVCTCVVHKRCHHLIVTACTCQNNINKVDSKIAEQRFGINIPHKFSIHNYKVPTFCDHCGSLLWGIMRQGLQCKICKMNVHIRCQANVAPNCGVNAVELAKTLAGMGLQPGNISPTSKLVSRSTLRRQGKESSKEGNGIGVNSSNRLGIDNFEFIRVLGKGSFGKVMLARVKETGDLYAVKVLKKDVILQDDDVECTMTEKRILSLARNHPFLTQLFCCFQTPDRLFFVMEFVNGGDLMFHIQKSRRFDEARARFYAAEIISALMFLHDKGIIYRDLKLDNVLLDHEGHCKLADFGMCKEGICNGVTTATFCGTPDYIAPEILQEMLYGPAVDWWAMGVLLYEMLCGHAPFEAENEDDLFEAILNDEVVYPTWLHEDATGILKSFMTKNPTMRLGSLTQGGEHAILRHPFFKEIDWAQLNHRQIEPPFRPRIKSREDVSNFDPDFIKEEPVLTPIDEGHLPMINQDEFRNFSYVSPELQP

As a reminder, the residual activity is the signal under treatment as a percentage of the control signal. Take `Oc1n[nH]c2nnc(-c3c(-c4ccccc4)nn4ccccc34)cc12`: the residual activity was 78% in assay [1]; 89% in [2]; 81% in [3]; 75% in assay [4]; 104% (inactive) in assay [5]; 103% in assay [6]. Moreover, the residual activity in assay [7] was determined as 89%; in [8], 71%; in assay [9], 104%; in assay [10], 98%.

With `O=C1NC(=O)c2cc(Nc3ccc(F)cc3)c(Nc3ccc(F)cc3)cc21`, the residual activity is 91% in assay [1]; 80% in assay [2]; 87% in assay [3]; 62% in assay [4]; 91% (inactive) in assay [5]; 106% in assay [6]. In addition, the residual activity in assay [7] turned out to be 94%; in assay [8], 72%; in assay [9], 101%; in assay [10] it was 89%.

For `O=C1Nc2cc(Br)ccc2/C1=C1/Nc2ccccc2/C1=N\O`, the residual activity in [1] is 76%; in assay [2], 74%; in [3], 87%; in [4], 75%; in assay [5], 110% (inactive); in assay [6], 112%. The residual activity in assay [7] worked out at 90%; in assay [8], 100%; in assay [9], 101%; in assay [10], 95%.

In the case of `CN(C)c1ccc(/C=C2\C(=O)Nc3ccccc32)cc1`, the residual activity in [1] was 102%; in assay [2], 93%; in [3], 117%; in assay [4], 85%; in [5], 92% (inactive); in [6], 78%. For the same molecule, the residual activity came to 96% in [7], 81% in [8], 103% in [9] and 114% in assay [10].

Consider `Cn1cnc2cc3c(Nc4cccc(Br)c4)ncnc3cc21`, for which the residual activity was 93% in [1]; 91% in [2]; 99% in [3]; 100% in [4]; 103% (inactive) in assay [5]; 76% in [6]. Besides, the residual activity in [7] came out at 94%; in [8], 82%; in assay [9] it was 97%; in [10] it was 116%.

For the molecule `c1ccc2c(-c3ccncc3)c[nH]c2c1`, the residual activity in assay [1] was 64%; in assay [2], 17%; in [3], 88%; in assay [4] it was 70%; in assay [5], 89% (inactive); in [6], 67%. The residual activity was found to be 87% in [7], 69% in assay [8], 104% in [9] and 106% in assay [10].

In the case of `COc1ccc(CNc2nc(N(CCO)CCO)nc3c2ncn3C(C)C)cc1`, the residual activity was 83% in [1]; 83% in [2]; 4% in [3]; 5% in assay [4]; 112% (inactive) in assay [5]; 108% in [6]. Also, the residual activity turned out to be 91% in assay [7], 71% in assay [8], 101% in assay [9] and 93% in assay [10].

In the case of `Cc1cncc2cccc(S(=O)(=O)N3CCCN(C(=O)CN)C[C@H]3C)c12`, the residual activity in assay [1] was 27%; in [2] it was 4%; in assay [3], 21%; in [4], 3%; in [5], 82% (inactive); in assay [6] it was 75%. Further, the values for the residual activity in assay [7] and in [8] were 83% and 71%, respectively.

As for `CCN(CC)CCCCN1c2ccccc2Oc2ccc(Cl)cc21`, the residual activity is 118% in assay [1]; 98% in assay [2]; 123% in assay [3]; 90% in assay [4]; 94% (inactive) in [5]; 89% in assay [6]. Besides, the residual activity came out at 92% in [7], 95% in assay [8], 97% in assay [9] and 109% in assay [10].

As to `Oc1c2ccccc2c2c3c(cccc13)N=N2`, the residual activity in assay [1] is 86%; in assay [2] it was 82%; in [3], 90%; in assay [4] it was 76%; in [5], 117% (inactive); in assay [6], 107%. The residual activity in assay [7] is 32%; in assay [8] it was -1%; in assay [9], 92%; in [10] it was 36%.

For `O=[N+]([O-])c1ccc(-c2nc(-c3ccc(F)cc3)c(-c3ccncc3)[nH]2)cc1`, the residual activity is 95% in [1]; 68% in assay [2]; 91% in [3]; 68% in assay [4]; 110% (inactive) in assay [5]; 109% in assay [6]. Also, the residual activity in assay [7] turned out to be 64%; in [8] it was 52%; in [9], 100%; in assay [10] it was 94%.

In the case of `NC(=O)c1ccc2[nH]c(-c3ccc(Oc4ccc(Cl)cc4)cc3)nc2c1`, the residual activity is 86% in assay [1]; 80% in [2]; 85% in assay [3]; 105% in assay [4]; 107% (inactive) in [5]; 96% in assay [6]. Also, the residual activity was 109% in assay [7], 79% in assay [8], 99% in assay [9] and 84% in [10].

As for `Cc1ccc(S(=O)(=O)/C=C/C#N)cc1`, the residual activity in assay [1] is 80%; in assay [2] it was 90%; in [3], 97%; in [4], 77%; in assay [5] it was 109% (inactive); in [6], 100%. Also, the residual activity in assay [7] amounted to 98%; in assay [8], 84%; in assay [9], 108%; in [10] it was 102%.

Regarding `CCOc1cc2ncnc(Nc3cccc(Br)c3)c2cc1OCC`, the residual activity in [1] was 82%; in assay [2], 88%; in [3] it was 116%; in assay [4], 106%; in assay [5] it was 87% (inactive); in [6], 95%. Also, the residual activity in [7] was determined as 101%; in assay [8], 54%; in assay [9], 104%; in assay [10], 113%.

`Cn1nc2c3c(cccc31)C(=O)c1ccccc1-2`: the residual activity was 88% in assay [1]; 89% in assay [2]; 97% in assay [3]; 86% in assay [4]; 105% (inactive) in assay [5]; 105% in assay [6]. The residual activity came to 61% in assay [7], 54% in assay [8], 108% in assay [9] and 92% in assay [10].

On to `O=c1cc(-c2cccc3c2Sc2ccccc2S3)oc(N2CCOCC2)c1`, for which the residual activity is 107% in assay [1]; 101% in assay [2]; 97% in assay [3]; 91% in assay [4]; 117% (inactive) in assay [5]; 102% in assay [6]. In addition, the residual activity in assay [7] was 86%; in [8] it was 80%; in [9], 106%; in [10] it was 103%.
